# In PMC11062922 (Nature Chemical Biology, 2023):
# Where two headings read alike, the source gives them in different places.
# Tested on: ACVR1B
# Settings: read-out: apparent Kd, n = 1
substance,measurement,setting,value
Lestaurtinib,potency estimated from few doses,"compound concentrations:100 nM and 1000 nM (sheet 'Lestaurtinib' of Supplementary Table 1),run:Lestaurtinib_02339_R1,Plate:MR001",0.73 µM
same,potency estimated from few doses,"compound concentrations:100 nM and 1000 nM (sheet 'Lestaurtinib' of Supplementary Table 1),run:Lestaurtinib_02364_R2,Plate:MR002",0.951 µM
same,potency estimated from few doses,"compound concentrations:100 nM and 1000 nM (sheet 'Lestaurtinib' of Supplementary Table 1),run:Lestaurtinib_02364_R3,Plate:MR002",0.661 µM
same,potency estimated from few doses,"compound concentrations:100 nM and 1000 nM (sheet 'Lestaurtinib' of Supplementary Table 1),run:Lestaurtinib_02367_R1,Plate:MR003",0.671 µM
same,potency estimated from few doses,"compound concentrations:100 nM and 1000 nM (sheet 'Lestaurtinib' of Supplementary Table 1),run:Lestaurtinib_02367_R2,Plate:MR003",0.684 µM
same,potency estimated from few doses,"compound concentrations:100 nM and 1000 nM (sheet 'Lestaurtinib' of Supplementary Table 1),run:Lestaurtinib_02367_R3,Plate:MR003",0.783 µM
same,potency estimated from few doses,"compound concentrations:100 nM and 1000 nM (sheet 'Lestaurtinib' of Supplementary Table 1),run:Lestaurtinib_02381_R1,Plate:MR004",0.694 µM
same,potency estimated from few doses,"compound concentrations:100 nM and 1000 nM (sheet 'Lestaurtinib' of Supplementary Table 1),run:Lestaurtinib_02381_R3,Plate:MR004",0.515 µM
same,potency estimated from few doses,"compound concentrations:100 nM and 1000 nM (sheet 'Lestaurtinib' of Supplementary Table 1),run:Lestaurtinib_02422_R2,Plate:MR006",0.951 µM
same,potency estimated from few doses,"compound concentrations:100 nM and 1000 nM (sheet 'Lestaurtinib' of Supplementary Table 1),run:Lestaurtinib_02437_R1,Plate:MR007",0.592 µM
same,potency estimated from few doses,"compound concentrations:100 nM and 1000 nM (sheet 'Lestaurtinib' of Supplementary Table 1),run:Lestaurtinib_02437_R3,Plate:MR007",0.74 µM
same,potency estimated from few doses,"compound concentrations:100 nM and 1000 nM (sheet 'Lestaurtinib' of Supplementary Table 1),run:Lestaurtinib_02438_R1,Plate:MR008",0.415 µM
same,potency estimated from few doses,"compound concentrations:100 nM and 1000 nM (sheet 'Lestaurtinib' of Supplementary Table 1),run:Lestaurtinib_02443_R2,Plate:MR009",0.855 µM
same,potency estimated from few doses,"compound concentrations:100 nM and 1000 nM (sheet 'Lestaurtinib' of Supplementary Table 1),run:Lestaurtinib_02443_R3,Plate:MR009",0.487 µM
same,potency estimated from few doses,"compound concentrations:100 nM and 1000 nM (sheet 'Lestaurtinib' of Supplementary Table 1),run:Lestaurtinib_02473_R1,Plate:MR010",0.479 µM
same,potency estimated from few doses,"compound concentrations:100 nM and 1000 nM (sheet 'Lestaurtinib' of Supplementary Table 1),run:Lestaurtinib_02473_R2,Plate:MR010",0.674 µM
same,potency estimated from few doses,"compound concentrations:100 nM and 1000 nM (sheet 'Lestaurtinib' of Supplementary Table 1),run:Lestaurtinib_02482_R1,Plate:MR011",0.665 µM
same,potency estimated from few doses,"compound concentrations:100 nM and 1000 nM (sheet 'Lestaurtinib' of Supplementary Table 1),run:Lestaurtinib_02487_R1,Plate:MR012",0.741 µM
same,potency estimated from few doses,"compound concentrations:100 nM and 1000 nM (sheet 'Lestaurtinib' of Supplementary Table 1),run:Lestaurtinib_02487_R2,Plate:MR012",0.754 µM
same,potency estimated from few doses,"compound concentrations:100 nM and 1000 nM (sheet 'Lestaurtinib' of Supplementary Table 1),run:Lestaurtinib_02487_R3,Plate:MR012",0.549 µM
same,potency estimated from few doses,"compound concentrations:100 nM and 1000 nM (sheet 'Lestaurtinib' of Supplementary Table 1),run:Lestaurtinib_02496_R2,Plate:MR013",0.776 µM
same,potency estimated from few doses,"compound concentrations:100 nM and 1000 nM (sheet 'Lestaurtinib' of Supplementary Table 1),run:Lestaurtinib_02496_R3,Plate:MR013",0.965 µM
same,potency estimated from few doses,"compound concentrations:100 nM and 1000 nM (sheet 'Lestaurtinib' of Supplementary Table 1),run:Lestaurtinib_02566_R1,Plate:MR014",0.386 µM
same,potency estimated from few doses,"compound concentrations:100 nM and 1000 nM (sheet 'Lestaurtinib' of Supplementary Table 1),run:Lestaurtinib_02566_R3,Plate:MR014",0.479 µM
same,potency estimated from few doses,"compound concentrations:100 nM and 1000 nM (sheet 'Lestaurtinib' of Supplementary Table 1),run:Lestaurtinib_02577_R3,Plate:MR016",0.422 µM
same,potency estimated from few doses,"compound concentrations:100 nM and 1000 nM (sheet 'Lestaurtinib' of Supplementary Table 1),run:Lestaurtinib_02584_R1,Plate:MR017",0.545 µM
same,potency estimated from few doses,"compound concentrations:100 nM and 1000 nM (sheet 'Lestaurtinib' of Supplementary Table 1),run:Lestaurtinib_02584_R2,Plate:MR017",0.97 µM
same,potency estimated from few doses,"compound concentrations:100 nM and 1000 nM (sheet 'Lestaurtinib' of Supplementary Table 1),run:Lestaurtinib_02584_R3,Plate:MR017",0.748 µM
same,potency estimated from few doses,"compound concentrations:100 nM and 1000 nM (sheet 'Lestaurtinib' of Supplementary Table 1),run:Lestaurtinib_02601_R1,Plate:MR018",0.559 µM
same,potency estimated from few doses,"compound concentrations:100 nM and 1000 nM (sheet 'Lestaurtinib' of Supplementary Table 1),run:Lestaurtinib_02601_R3,Plate:MR018",0.707 µM
same,potency estimated from few doses,"compound concentrations:100 nM and 1000 nM (sheet 'Lestaurtinib' of Supplementary Table 1),run:Lestaurtinib_02606_R1,Plate:MR019",0.628 µM
same,potency estimated from few doses,"compound concentrations:100 nM and 1000 nM (sheet 'Lestaurtinib' of Supplementary Table 1),run:Lestaurtinib_02606_R3,Plate:MR019",0.836 µM
same,potency estimated from few doses,"compound concentrations:100 nM and 1000 nM (sheet 'Lestaurtinib' of Supplementary Table 1),run:Lestaurtinib_02624_R1,Plate:MR020",0.613 µM
same,potency estimated from few doses,"compound concentrations:100 nM and 1000 nM (sheet 'Lestaurtinib' of Supplementary Table 1),run:Lestaurtinib_02624_R3,Plate:MR020",0.724 µM
same,potency estimated from few doses,"compound concentrations:100 nM and 1000 nM (sheet 'Lestaurtinib' of Supplementary Table 1),run:Lestaurtinib_02724_R1,Plate:MR021",0.624 µM
same,potency estimated from few doses,"compound concentrations:100 nM and 1000 nM (sheet 'Lestaurtinib' of Supplementary Table 1),run:Lestaurtinib_02724_R2,Plate:MR021",0.755 µM
